Assay [1] is described as follows: rapamycin-like changes in RPL19A-GFP expression – cell-based, S. cerevisiae, multiplex flow cytometry, primary screen (AID 1862; in the data active means percent of DMSO control GFP below about 86%;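 further: lower values mimic rapamycin by blocking the RPL19A rise seen in DMSO cells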). The following applies: S. cerevisiae RPL19A-GFP strain, flow cytometry fluorescence, 3 h; at 10 µM; stronger effect = lower value. Background: A flow cytometer gives signals particle by particle.
Assay [2] in a line: TOR pathway GLN3 branch reporter MEP2-GFP changes – S. cerevisiae, multiplex flow cytometry, primary screen (AID 1867;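 active means GFP response, as percent of the DMSO control, above the screen-wide mean plus 3 SD, about 139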;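 further: median GFP channel fluorescence of barcode-gated MEP2-GFP cells measured by flow cytometry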). Conditions: S. cerevisiae MEP2-GFP strain, 3 h, at 10 µM, stronger effect = higher value, 100% means same as DMSO wells.
The nature of assay [3]: TOR pathway RTG branch CIT2 reporter changes – S. cerevisiae, GFP fusion, multiplex flow cytometry, primary screen (AID 1870;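 active means percent response above a set limit, the screen-wide mean plus 3 SD, cut at about 130% in these data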;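 further: barcoded CIT2-GFP strain pooled with four other GFP strains with rapamycin as positive control; median GFP fluorescence per well over plate mean of DMSO wells so 100% = DMSO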). Conditions: S. cerevisiae CIT2-GFP expression, 3 h, at 10 µM, stronger effect = higher value.
Assay [4] in a line: TOR pathway LAP4-GFP level changes – S. cerevisiae, multiplex flow cytometry, primary screen (AID 1873;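 active means GFP signal, as percent of the solvent control, above the screen mean plus 3 SD, about 149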). The following applies: S. cerevisiae LAP4-GFP expression, 3 h, at 10 µM, stronger effect = higher value.
Assay [5] is described as follows: yeast AGP1-GFP level changes, GLN3 branch – cell-based, multiplex flow cytometry, S. cerevisiae, primary screen (AID 1887;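 active means GFP signal above the screen-wide mean plus 3 SD, that is over about 124.5% of the solvent control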;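 further: AGP1-GFP fusion strain of S. cerevisiae within a five-strain barcoded multiplex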). Conditions: 3 h, at 10 µM, stronger effect = higher value.
Assay [6] can be described thus: reduced mouse 2C T cell binding to pMHC/ICAM-1 vesicles – MLPCN validation set, flow cytometry, LFA-1/ICAM-1 modulator project, pilot screen (AID 2523;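 active means response below a set limit, under 55% cells CD8-positive and vesicle-bound, and CD8 cells' 90th-percentile brightness under 279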;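 on vesicle binding response: mean PE anti-B7-1 fluorescence of CD8+ cells relative to row control; 100% = QL9-loaded vesicles with DMSO vehicle in the same plate row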). Conditions: 2C mouse CD8+ T cells, at 7 µM, stronger effect = lower value; double positive events: measured here: CD8+/vesicle+ event percentage.
Assay [7] deals with Integrin beta-1 (Homo sapiens) + Integrin alpha-4 (Homo sapiens) (UniProt P13612+P05556). Description: alpha4beta1 integrin LIBS antibody binding reduction – U937 cells, HUTS-21 mAb, flow cytometry, validation set, VLA-4 allosteric modulator project, pilot screen (AID 2674;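 active means inhibition above 50%, about 3 SD of the validation set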;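 further: antibody binding induced by the VLA-4 ligand LDV present at three times its Kd; 0% = LDV ligand with antibody and no compound and 100% = antibody without LDV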). The following applies: HUTS-21 LIBS mAb binding, at 6.7 µM, stronger effect = higher value, binding induced by LDV ligand.

The nature of assay [8]: calorie-restriction mimetic ROS inhibitors, yeast – validation compound set, pilot screen (AID 2706;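 active means superoxide response below 65% of plate, a cut near 3 SD across the whole screen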;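 further: yeast exposed to compound for one week at 30 degrees C before staining; 100% = mean of all compound wells on the same plate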). Conditions: S. cerevisiae aging, superoxide DHE fluorescence; at 10 µM, stronger effect = lower value.
Assay [9] has as its target Beta-adrenergic receptor kinase 1 (Homo sapiens) (UniProt P25098). The assay can be described thus: GRK2 binders displacing RNA aptamer, biochemical, validation, human GRK2, bead flow cytometry (AID 488806;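 active means aptamer binding inhibition above 30%, about 3 SD of noise from non-fluorescent compounds; inactive means inhibition at or below 30%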). Conditions: bead-bound GRK2, FAM-aptamer displacement, at 10 µM, stronger effect = higher value.
The target of assay [10] is AP-2 complex subunit beta (Homo sapiens) (UniProt P63010). The assay can be described thus: beta-arrestin/AP2 interaction blockers – biochemical, validation set, GST-AP2 beads, flow cytometry, pilot screen (AID 504541;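 active means inhibition above 54%, about 3 SD of non-fluorescent compounds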;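 further: AP2 carries R879A mutation and is captured from E. coli lysate; bead-bound FITC arrestin peptide fluorescence measuring arrestin peptide binding to AP2; 0% = DMSO wells and 100% = excess unlabeled arrestin peptide control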). Conditions: FITC arrestin peptide, at 10 µM, stronger effect = higher value, AP2 beta2 appendage fragment, R879A mutant.
The nature of assay [11]: cytosolic pH regulators acting via V-ATPase – S. cerevisiae, pHLuorin, HTS validation (AID 504600; in the data active means response above about 15%;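 further: plate controls were DMSO for no effect and reference compound for full effect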). The following applies: V-ATPase proton transport, at 10 µM, stronger effect = higher value.
In assay [12] the test system is anti-desmoglein-3 scFv antibody binding to human DSG3. The assay can be described thus: blockers of pathogenic pemphigus antibody–desmoglein-3 binding – biochemical, validation compound set, bead-based, flow cytometry, pilot screen (AID 588368;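 active means binding below the plate cutoff, the plate median minus 3 SD, with a reading above zero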;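 further: signal is the median channel fluorescence of bead-bound GFP antibody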). Conditions: Protein G beads, DSG3-Fc, scFv-GFP binding, at 10 µM, stronger effect = lower value.
Assay [13] in a line: Nile Red efflux blockade in pump-expressing yeast – validation compound set, multiplex, phenotypic, pilot screen (AID 588506;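 active means efflux inhibition above 0.42, the validation set average plus 4 SD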;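 further: Nile Red retained in cells so higher fluorescence means more efflux inhibition; 0 = negative control wells and 1 = enniatin B 25 µM full block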). Conditions: S. cerevisiae pump-expressing triplex, Nile Red efflux flow cytometry; at 10 µM; stronger effect = higher value; the pumps come from Candida albicans.
Assay [14] concerns the target ATP-binding cassette sub-family B member 6 (Homo sapiens) (UniProt Q9NP58). The assay can be described thus: blockers of ABCB6-driven porphyrin uptake – K562-ABCB6 cells, flow cytometry, validation set, pilot screen (AID 588550;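 active means inhibition above the screen-wide mean plus 3 SD, about 51%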;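 further: 0% = DMSO wells and 100% = benzethonium chloride 70 µM positive control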). The following applies: K562-ABCB6 porphyrin accumulation, 1 h, at 10 µM, stronger effect = higher value.
Assay [15] can be described thus: AML differentiation inducers, ER-HoxA9 marrow cells – cell-based, GFP/MAC1 double positive, flow cytometry, validation set, primary screen (AID 588685).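 Further: compound exposure lasts four days before antibody staining and flow analysis; 0% = DMSO wells and 100% = 5 µM fulvestrant positive control.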 Conditions: stronger effect = higher value, normalized: vehicle 0, fulvestrant 100.

Results filed as inconclusive are left out. Calls of active or inactive are those of the source.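 How the source made its calls, unless noted: active means differentiation response of at least 50%, scaled between solvent and reference control, from cells with both markers; inactive means the rest.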

In general, inhibition refers to the drop in the measured response relative to a control, in per cent.

Beta-adrenergic receptor kinase 1 (Homo sapiens), sequence (P25098 whole entry, looked up): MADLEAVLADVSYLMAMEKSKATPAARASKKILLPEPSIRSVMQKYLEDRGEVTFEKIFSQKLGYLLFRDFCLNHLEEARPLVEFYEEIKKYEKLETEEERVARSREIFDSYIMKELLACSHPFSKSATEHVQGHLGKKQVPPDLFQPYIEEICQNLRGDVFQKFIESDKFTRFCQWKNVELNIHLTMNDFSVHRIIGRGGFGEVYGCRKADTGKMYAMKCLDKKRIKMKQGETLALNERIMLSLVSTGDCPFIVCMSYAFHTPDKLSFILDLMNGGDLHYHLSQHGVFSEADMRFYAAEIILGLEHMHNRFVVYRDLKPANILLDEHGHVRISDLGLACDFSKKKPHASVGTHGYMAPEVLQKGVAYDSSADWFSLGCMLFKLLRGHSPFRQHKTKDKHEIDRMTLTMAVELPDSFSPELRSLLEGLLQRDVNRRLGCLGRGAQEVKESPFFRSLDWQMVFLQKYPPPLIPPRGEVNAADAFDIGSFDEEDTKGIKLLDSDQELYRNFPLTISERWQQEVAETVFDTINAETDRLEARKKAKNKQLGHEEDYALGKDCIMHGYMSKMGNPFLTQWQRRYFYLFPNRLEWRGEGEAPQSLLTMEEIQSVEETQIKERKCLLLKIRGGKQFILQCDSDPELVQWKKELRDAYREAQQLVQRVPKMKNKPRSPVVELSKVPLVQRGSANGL
ATP-binding cassette sub-family B member 6 (Homo sapiens), sequence (Q9NP58 whole entry, looked up): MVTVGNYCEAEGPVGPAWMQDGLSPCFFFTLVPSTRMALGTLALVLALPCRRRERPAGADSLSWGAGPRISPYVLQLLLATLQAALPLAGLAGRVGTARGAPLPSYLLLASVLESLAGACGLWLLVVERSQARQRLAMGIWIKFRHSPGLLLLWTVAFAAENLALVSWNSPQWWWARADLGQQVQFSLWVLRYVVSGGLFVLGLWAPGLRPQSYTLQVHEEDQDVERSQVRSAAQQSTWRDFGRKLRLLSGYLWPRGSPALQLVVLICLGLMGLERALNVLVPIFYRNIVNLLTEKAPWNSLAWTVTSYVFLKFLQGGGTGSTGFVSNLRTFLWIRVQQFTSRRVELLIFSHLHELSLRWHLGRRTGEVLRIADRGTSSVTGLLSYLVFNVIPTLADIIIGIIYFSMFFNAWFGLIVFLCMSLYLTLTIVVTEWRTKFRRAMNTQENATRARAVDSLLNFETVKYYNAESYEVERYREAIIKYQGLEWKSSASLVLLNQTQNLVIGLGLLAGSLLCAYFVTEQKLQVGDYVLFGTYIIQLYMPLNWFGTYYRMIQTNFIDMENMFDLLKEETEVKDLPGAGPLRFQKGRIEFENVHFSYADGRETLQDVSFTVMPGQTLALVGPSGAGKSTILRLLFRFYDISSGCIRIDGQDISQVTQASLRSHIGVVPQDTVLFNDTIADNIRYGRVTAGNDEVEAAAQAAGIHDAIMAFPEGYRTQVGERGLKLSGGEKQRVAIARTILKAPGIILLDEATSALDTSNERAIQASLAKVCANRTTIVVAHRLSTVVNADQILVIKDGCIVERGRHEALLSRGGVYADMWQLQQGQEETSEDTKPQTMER
Integrin beta-1 (Homo sapiens) + Integrin alpha-4 (Homo sapiens), sequence (P05556 whole entry, looked up): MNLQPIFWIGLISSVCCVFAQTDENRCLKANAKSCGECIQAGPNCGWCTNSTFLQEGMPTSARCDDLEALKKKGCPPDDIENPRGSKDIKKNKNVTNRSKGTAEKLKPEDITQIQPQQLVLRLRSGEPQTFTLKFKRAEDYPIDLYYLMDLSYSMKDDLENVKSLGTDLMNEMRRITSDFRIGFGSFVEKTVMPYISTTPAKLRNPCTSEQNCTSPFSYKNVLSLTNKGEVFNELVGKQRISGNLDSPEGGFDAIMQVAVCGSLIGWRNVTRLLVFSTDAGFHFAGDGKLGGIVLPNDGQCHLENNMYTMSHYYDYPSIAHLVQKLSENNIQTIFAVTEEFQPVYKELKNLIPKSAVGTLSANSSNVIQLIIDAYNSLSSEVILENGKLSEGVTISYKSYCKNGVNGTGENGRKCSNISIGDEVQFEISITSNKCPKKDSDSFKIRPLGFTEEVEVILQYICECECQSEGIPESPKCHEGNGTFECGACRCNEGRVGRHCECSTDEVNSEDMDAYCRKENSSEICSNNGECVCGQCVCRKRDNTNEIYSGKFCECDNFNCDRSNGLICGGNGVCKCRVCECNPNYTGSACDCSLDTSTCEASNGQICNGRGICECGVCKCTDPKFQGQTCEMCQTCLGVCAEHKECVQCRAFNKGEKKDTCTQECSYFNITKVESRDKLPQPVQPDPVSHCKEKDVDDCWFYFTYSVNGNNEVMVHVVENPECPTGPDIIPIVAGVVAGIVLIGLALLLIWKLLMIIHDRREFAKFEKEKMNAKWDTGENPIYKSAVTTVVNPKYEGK
Integrin beta-1 (Homo sapiens) + Integrin alpha-4 (Homo sapiens), sequence (P13612 whole entry, looked up): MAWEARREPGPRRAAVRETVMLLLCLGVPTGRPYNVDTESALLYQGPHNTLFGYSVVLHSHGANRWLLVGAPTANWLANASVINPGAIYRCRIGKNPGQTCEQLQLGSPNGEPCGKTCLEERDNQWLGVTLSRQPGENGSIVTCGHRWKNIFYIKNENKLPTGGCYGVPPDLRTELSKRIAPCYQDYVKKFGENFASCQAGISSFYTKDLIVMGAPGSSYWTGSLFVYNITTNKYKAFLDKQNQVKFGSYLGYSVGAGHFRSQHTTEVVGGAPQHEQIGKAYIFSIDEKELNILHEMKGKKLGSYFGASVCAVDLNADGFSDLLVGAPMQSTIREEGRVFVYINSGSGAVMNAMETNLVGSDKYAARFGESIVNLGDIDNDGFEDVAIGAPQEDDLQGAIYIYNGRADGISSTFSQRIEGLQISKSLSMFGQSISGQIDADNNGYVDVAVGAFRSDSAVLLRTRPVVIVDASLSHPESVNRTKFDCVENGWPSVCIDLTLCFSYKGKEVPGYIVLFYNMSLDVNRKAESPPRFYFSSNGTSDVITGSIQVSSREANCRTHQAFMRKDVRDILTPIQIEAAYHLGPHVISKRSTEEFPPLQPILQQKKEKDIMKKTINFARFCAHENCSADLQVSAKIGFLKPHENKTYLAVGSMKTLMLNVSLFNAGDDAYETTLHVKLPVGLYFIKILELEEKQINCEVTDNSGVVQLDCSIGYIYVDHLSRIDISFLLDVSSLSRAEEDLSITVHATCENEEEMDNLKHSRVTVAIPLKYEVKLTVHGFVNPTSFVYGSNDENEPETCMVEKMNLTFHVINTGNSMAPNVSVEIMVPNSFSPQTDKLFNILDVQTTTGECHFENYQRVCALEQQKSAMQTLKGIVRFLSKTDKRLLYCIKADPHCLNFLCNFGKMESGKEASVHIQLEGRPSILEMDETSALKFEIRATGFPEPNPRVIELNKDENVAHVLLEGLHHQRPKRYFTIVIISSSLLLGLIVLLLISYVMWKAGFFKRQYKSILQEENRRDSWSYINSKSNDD
AP-2 complex subunit beta (Homo sapiens), sequence (P63010 whole entry, looked up, the tested form may be a part, one chain of several): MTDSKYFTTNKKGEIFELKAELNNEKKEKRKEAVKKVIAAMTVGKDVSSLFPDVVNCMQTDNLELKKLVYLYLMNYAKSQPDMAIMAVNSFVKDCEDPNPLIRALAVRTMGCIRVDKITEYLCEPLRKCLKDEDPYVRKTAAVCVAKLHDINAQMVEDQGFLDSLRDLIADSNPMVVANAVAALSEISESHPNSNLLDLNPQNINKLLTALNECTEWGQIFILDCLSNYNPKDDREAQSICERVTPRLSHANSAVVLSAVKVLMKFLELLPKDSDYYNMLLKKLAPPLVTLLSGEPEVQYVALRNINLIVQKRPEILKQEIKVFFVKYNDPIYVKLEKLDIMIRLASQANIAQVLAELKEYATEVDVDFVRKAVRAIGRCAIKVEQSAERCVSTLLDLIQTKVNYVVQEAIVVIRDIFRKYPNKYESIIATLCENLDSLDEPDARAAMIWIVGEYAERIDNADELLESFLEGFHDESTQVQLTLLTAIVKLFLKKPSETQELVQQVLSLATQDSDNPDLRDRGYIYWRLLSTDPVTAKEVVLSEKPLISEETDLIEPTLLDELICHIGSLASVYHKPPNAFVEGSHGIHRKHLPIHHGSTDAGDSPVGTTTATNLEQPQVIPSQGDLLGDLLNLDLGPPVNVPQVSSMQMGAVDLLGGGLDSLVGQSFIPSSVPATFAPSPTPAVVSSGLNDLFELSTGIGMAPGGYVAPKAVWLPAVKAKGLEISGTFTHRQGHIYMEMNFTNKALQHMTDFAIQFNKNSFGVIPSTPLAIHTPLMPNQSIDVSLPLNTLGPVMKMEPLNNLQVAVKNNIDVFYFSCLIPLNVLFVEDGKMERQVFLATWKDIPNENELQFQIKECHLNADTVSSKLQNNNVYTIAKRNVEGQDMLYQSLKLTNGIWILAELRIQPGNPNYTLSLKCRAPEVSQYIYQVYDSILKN

For `Cc1ccc2c(c1)c1c3n2CCCNC3CCC1` (stereo unspecified), the percent of DMSO control GFP in assay [1] was 103% (inactive). Also, the GFP response vs DMSO is 106% (inactive) in [2] and 95.4% (inactive) in assay [4]. Besides, the percent response of DMSO control in assay [3] was 107% (inactive). In addition, the GFP response, % of DMSO in [5] was 94% (inactive). In [6], this compound showed a double positive events of 63.9%. Moreover, the vesicle binding response in assay [6] is 229% (inactive). Further, the inhibition in assay [7] was 10% (inactive); in assay [10], -3% (inactive); in [14], 9% (inactive). Further, the superoxide response (% of plate) in assay [8] was 85.7% (inactive). Further, the aptamer binding inhibition in [9] is -4% (inactive). In addition, the response in [11] was 3.62% (inactive). Besides, in assay [12], the binding (% of control) was 111% (inactive). Besides, the efflux inhibition (fraction of control) in [13] was -0.05 (inactive). Besides, the differentiation response in assay [15] was -3.43% (inactive).

On to `CC(=O)O[C@H]1CSC[C@H]1NC(=O)c1ccccc1`, for which, in [1], the percent of DMSO control GFP is 101% (inactive). In addition, the GFP response vs DMSO in assay [2] is 91.8% (inactive); in assay [4] it was 102% (inactive). The percent response of DMSO control in assay [3] was 106% (inactive). The GFP response, % of DMSO in [5] is 101% (inactive). This compound also showed a double positive events in [6] of 60.9%. In assay [6], the vesicle binding response is 233% (inactive). Also, the figures for the inhibition in assay [7], in [10] and in assay [14] were -7.7% (inactive), -16.1% (inactive) and 12% (inactive), respectively. In assay [8], the superoxide response (% of plate) was 104% (inactive). Also, the aptamer binding inhibition in [9] is -6% (inactive). Besides, the response in [11] is -9.38% (inactive). For the same compound, in assay [12], the binding (% of control) was 102% (inactive). Also, in assay [13], the efflux inhibition (fraction of control) was -0.28 (inactive). Further, the differentiation response in [15] was -13.1% (inactive).

Regarding `COc1cc(=O)n(C)c2ccccc12`, the percent of DMSO control GFP in [1] was 93.5% (inactive). For the same compound, the GFP response vs DMSO in assay [2] was 99.9% (inactive); in assay [4], 90.3% (inactive). The percent response of DMSO control in [3] was 97.9% (inactive). Moreover, the GFP response, % of DMSO in [5] was 93.7% (inactive). This compound also returned a double positive events in [6] of 54.6%. For the same compound, the vesicle binding response in assay [6] was 136% (inactive). Besides, the inhibition in assay [7] was 7.22% (inactive); in assay [10], 28% (inactive); in [14] it was 3% (inactive). In assay [8], the superoxide response (% of plate) is 103% (inactive). Besides, the aptamer binding inhibition in assay [9] was 3% (inactive). Besides, the response in assay [11] is 3.71% (inactive). Also, the binding (% of control) in assay [12] is 96.9% (inactive). Moreover, the efflux inhibition (fraction of control) in assay [13] is 0.33 (inactive). Besides, the differentiation response in [15] is -1.82% (inactive).

As for `COc1ccccc1C1C(C#N)=C(N)Oc2c1oc(CO)cc2=O` (stereo unspecified), in [1], the percent of DMSO control GFP was 102% (inactive). The GFP response vs DMSO was 96.9% (inactive) in [2] and 103% (inactive) in assay [4]. Further, the percent response of DMSO control in [3] is 111% (inactive). The GFP response, % of DMSO in [5] is 107% (inactive). The compound also showed a double positive events in assay [6] of 52%. Moreover, in assay [6], the vesicle binding response is 174% (inactive). In addition, the inhibition in assay [7] was -11.4% (inactive); in assay [10], -6.41% (inactive); in [14] it was 9% (inactive). In addition, the superoxide response (% of plate) in assay [8] is 103% (inactive). Moreover, the aptamer binding inhibition in [9] is 2% (inactive). Moreover, in assay [11], the response is 2.3% (inactive). In addition, the binding (% of control) in assay [12] is 95.9% (inactive). The efflux inhibition (fraction of control) in [13] is 0.03 (inactive). Also, in assay [15], the differentiation response is -11.5% (inactive).

As for `COc1ccc2[nH]cc(CCNC(=O)C3CCCNC3=O)c2c1` (stereo unspecified), the percent of DMSO control GFP in [1] is 103% (inactive). Also, the GFP response vs DMSO in assay [2] is 97.9% (inactive); in assay [4] it was 104% (inactive). In addition, the percent response of DMSO control in assay [3] was 104% (inactive). In addition, the GFP response, % of DMSO in assay [5] is 105% (inactive). Moreover, the double positive events in assay [6] turned out to be 57.5%. The vesicle binding response in assay [6] is 218% (inactive). The inhibition in assay [7] is -2.11% (inactive); in assay [10], -18.5% (inactive); in assay [14] it was 7% (inactive). In assay [8], the superoxide response (% of plate) was 100% (inactive). The aptamer binding inhibition in [9] was -7% (inactive). Moreover, in assay [11], the response was 2.02% (inactive). Besides, the binding (% of control) in assay [12] is 103% (inactive). For the same compound, in assay [13], the efflux inhibition (fraction of control) was -0.24 (inactive). Moreover, the differentiation response in assay [15] is 6.26% (inactive).

Turning to `O=C(CCN1CCC(c2ccccc2)C1)c1ccc2c(c1)OCCO2` (stereo unspecified), in [1], the percent of DMSO control GFP was 102% (inactive). The GFP response vs DMSO was 134% (inactive) in [2] and 104% (inactive) in [4]. In assay [3], the percent response of DMSO control is 103% (inactive). Besides, the GFP response, % of DMSO in assay [5] is 102% (inactive). In assay [6], this compound displayed a double positive events of 47.2%. Moreover, in assay [6], the vesicle binding response was 140% (inactive). Also, the inhibition in assay [7] is 13.8% (inactive); in [10], -9.51% (inactive); in assay [14] it was 6% (inactive). In addition, the superoxide response (% of plate) in [8] is 94% (inactive). Also, the aptamer binding inhibition in assay [9] is 5% (inactive). Further, in [11], the response is 2.78% (inactive). Also, in assay [12], the binding (% of control) is 103% (inactive). Also, in [13], the efflux inhibition (fraction of control) is -0.31 (inactive). Moreover, the differentiation response in assay [15] is -5.05% (inactive).
